# Dicer inh: inhibitors of human Dicer processing of pre-microRNA; z-score at 25 µM; Q9UPY3; 47,000 tested, 6% active; cat-ELCCA pre-miR-21 Dicer processing, chemiluminescence; active compounds read high; in the data active = z-score above about 3, passing the limit was not always enough;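 also: higher signal means more uncleaved substrate so more Dicer inhibition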
# Numbers stand for hits; - = inactive. Shown is part of a subset that was picked to be rich in hits.
SMILES,Dicer inh
O=C(CSc1nc2ccccc2c(=O)[nH]1)Nc1cccc2nsnc12,-
O=C(Nc1ccc(Oc2c(Cl)cccc2Cl)nc1)c1ccc2c(c1)CCO2,-
CC(C)(C)c1ccc(-c2[nH]nc(NS(=O)(=O)c3ccccc3)c2Br)cc1,-
CCOC(=O)C(NC(C)=O)(Nc1cccc(C)c1)C(F)(F)F (stereo unspecified),-
COC(=O)c1sc(N2C(=O)c3oc4ccccc4c(=O)c3C2c2ccc(OC)c(OC)c2)nc1C (stereo unspecified),-
CC(C)(C)NC(=S)N/N=C/c1coc2c(Cl)cc(Cl)cc2c1=O,4.8
CCOC(=O)C1C(=O)NC(N2CCc3ccccc32)=NC1c1ccco1 (stereo unspecified),-
Cn1c(SCC(=O)Nc2c(C#N)cnn2-c2ccccc2)nnc1-c1ccncc1,-
CSc1c(-c2cccs2)c(N)nn1S(=O)(=O)c1ccccc1,3.94
Cc1cc2n(n1)C(c1cccc(Cl)c1)Nc1c(C)cccc1-2 (stereo unspecified),6.2
CN(C)c1cc(C(F)(F)F)cnc1/C(N)=N/O,-
Cc1c(N)cccc1-c1nc2ccccc2o1,-
Cc1cc(C)c2c(C)nn(-c3ccc(C)c(C)c3)c2n1,-
COc1ccc(OC)c(C2SCCN2S(=O)(=O)c2ccc(-c3ccccc3)cc2)c1 (stereo unspecified),-
c1ccc(-c2nn3c4cc(N5CCOCC5)ccc4nc3c3ccccc23)cc1,6.1
CCOC(=O)c1[nH]c(COC(C)=O)c(C(C)=O)c1C,-
COc1cccc2c1OC1(N3CCOCC3)CCCCC1C2C[N+](=O)[O-] (stereo unspecified),3.6
O=C(O)c1nccnc1C(=O)Nc1cccc2c1CCCC2,-
O=C(O)/C=C/c1ccc(O)c(O)c1,-
COc1ccc(Nc2ncnc3ccccc23)cc1,-
CCOC(=O)C1(C)C=C(Nc2ccc(OCC)cc2)C(=O)N1c1ccc(OCC)cc1 (stereo unspecified),3.17
CCCCCc1c(C)nc2c(-c3ccccc3)c(C)[nH]n2c1=O,-
CCOc1ccc(-c2nc(-c3ccc(OC)cc3)no2)cc1OCC,-
CCn1c2c(c(=O)[nH]c1=O)C(c1ccsc1)C1=C(N2)c2ccccc2C1=O (stereo unspecified),-
CCN(C(=S)Nc1ccc(C)cc1)c1ccccc1,-
SMILES,Dicer inh
Cc1nc(S(=O)(=O)Nc2ccc(-c3cn4c(n3)SCC4)cc2)cn1C,-
COc1ccc(-c2c(C#N)sc(C(=O)NC3(O)C(=O)c4ccccc4C3=O)c2-c2ccc(OC)cc2)cc1,-
COc1ccc(C2C3=C(CC(C)(C)CC3=O)Nc3cc(OC)c(OC)cc32)cc1 (stereo unspecified),-
CCOC(=O)CSc1nc(C(C)=O)ccc1C#N,-
O=C(CSc1n[nH]c(=O)n1-c1cccc(F)c1)Nc1ccc(Cl)cc1,-
COc1ccc2c(O)c(Cc3ccccc3)c(=O)[nH]c2c1,-
CC1CCN(C(=O)Cn2cnc3c2c(=O)n(C)c(=O)n3C)CC1,3.1
Cc1cccc(S(=O)(=O)Nc2ccc(-c3cn4cccc(C)c4n3)cc2)c1,-
CC(C)(C)NC(=O)NNc1nc2ccc(Cl)cc2s1,3.71
COc1cc(C2N=C(N)Nc3nc4ccccc4n32)ccc1O (stereo unspecified),5.87
O=C(Oc1ccc2occ([N+](=O)[O-])c2c1)c1ccc(C(F)(F)F)cc1,4.7
COc1ccc(C2c3c(ccc4ccccc34)OC23C(=O)C=Cc2ccccc23)cc1 (stereo unspecified),-
Cn1c(=O)n(C)c2cc(S(=O)(=O)Nc3ccccc3O)ccc21,-
COc1ccc(/C(O)=C2/C(=O)C(=O)N(CCCN(C)C)C23C(=O)N(C)c2ccccc23)cc1 (stereo unspecified),3.7
COc1ccccc1-c1nn(-c2ncccc2C(F)(F)F)c(=O)o1,-
C=C(C)CSc1nc(=O)cc(N)n1-c1ccc(F)cc1,-
CNC(=O)N1CCCC(Cn2cccc2)C1 (stereo unspecified),-
C#CC1(NS(=O)(=O)c2ccc(C(=O)OCC)cc2)CCCCC1,-
CC1=CCC2C(=O)N(c3ccc(N4CCOCC4)cc3)C(=O)C2C1 (stereo unspecified),-
COC(=O)c1cc2c(s1)-c1cc(Cl)ccc1S(=O)(=O)C2,-
CSCCC(NC(=O)c1ccc(C(F)(F)F)cc1)C(=O)NN (stereo unspecified),-
COc1ccccc1-c1nn(-c2cc(C(F)(F)F)ccn2)c(=O)o1,-
COc1ccc(COC(=O)C2=C(C)NC3=C(C(=O)CCC3)C2c2cc3c(cc2Cl)OCO3)cc1 (stereo unspecified),4.24
CC1=CCC2C(=O)N(c3ccc(C(=O)O)cc3)C(=O)C2C1 (stereo unspecified),-
COc1ccc(NC(=S)N2N=C3c4ccccc4CCC3C2c2ccc(F)cc2)cc1 (stereo unspecified),-
SMILES,Dicer inh
Cc1cc2nc(-c3ccc(NC(=O)c4ccc([N+](=O)[O-])o4)cc3)oc2cc1C,-
CCOc1ccccc1C1C(C(=O)OC)=C(C)NC2=C1C(=O)c1ccccc12 (stereo unspecified),-
Cc1c(CN2CCC(C(=O)c3ccc(F)cc3)CC2)sc2ccccc12,-
Cc1nc(Cc2c(Cl)cccc2Cl)[nH]c(=O)c1Cl,-
Cc1nnc(SCC(=O)Nc2ccc(F)cc2F)s1,-
O=S(=O)(c1cccc(C(F)(F)F)c1)N1CCCC1,-
COc1ccc(OCC2CN=C(Nc3ccc(C)cc3)S2)cc1 (stereo unspecified),-
O=C1OC(/C=C/c2ccccc2)=NC/1=C/c1cccc2ccccc12,3.5
Cc1ccc(C)c(NS(=O)(=O)c2ccc3c4c(cccc24)C(=O)N3)c1,-
Cc1c(S(=O)(=O)Cc2ccc(F)cc2)c(N)n(Cc2ccccc2Cl)c1C,-
CN(C)c1nc(NC(C)(C)C)nc(Oc2ccc(=O)[nH]n2)n1,-
CN(Cc1ccccc1)C(=O)c1ccc([N+](=O)[O-])o1,3.03
O=C(Nc1nnc(CCS(=O)(=O)c2ccc3ccccc3c2)s1)C1CCCCC1,-
O=C(c1ccc(Sc2ccccn2)c([N+](=O)[O-])c1)N1CC=CCC1,-
CSc1ccccc1N1C(=O)CSC1=S,-
CC(=O)c1csc(Nc2ccccc2Cl)n1,-
COc1ccc(/C(O)=C2/C(=O)C(=O)N(CCc3ccccc3)C2c2ccc(OC)cc2)cc1 (stereo unspecified),-
c1cn(CCCNc2ncnc3ccsc23)cn1,-
Nc1c(-c2nn[nH]n2)cnn1-c1ccc(Cl)cc1Cl,-
COc1ccc(C2Nc3ccc(C)cc3-c3cc(C)nn32)cc1O (stereo unspecified),-
Cc1ccc(OCCSc2nc(C)cc(=O)[nH]2)cc1,4.88
O=C1OC(/C=C/c2ccccc2)=NC/1=C/c1ccc(Cl)cc1,-
COC(=O)c1sc(N2C(=O)c3oc4ccccc4c(=O)c3C2c2cccc(O)c2)nc1C (stereo unspecified),3.8
CC(C)(C)c1cc(C(=O)O)nn1-c1ccccc1,-
CCOC(=O)c1ccc(NC(=S)NC)cc1,-
SMILES,Dicer inh
Cc1nnsc1C(=O)Nc1ccc2c(c1)OCCO2,-
COc1ccc(-c2nnc(N3CCOCC3)c3ccccc23)cc1,-
COCCCNC(=O)C(=O)NCc1ccco1,-
CCCN1C(=O)C2(/C(=C(/O)c3ccc4c(c3)CC(C)O4)C(=O)C(=O)N2CCOC)c2ccccc21 (stereo unspecified),-
Cc1nc(-c2cccc(NS(=O)(=O)c3ccc4ccccc4c3)c2)cs1,4.5
CC(=O)[C@H]1CC[C@H]2[C@@H]3CCC4=CC(=O)CC[C@]4(C)[C@H]3CC[C@]12C,-
CCc1n(CC)c2ccccc2[n+]1CC(O)COc1ccc(OC)cc1 (stereo unspecified),-

# Screening results from PubChem BioAssay.
